High-throughput results as filed in PubChem.
CCHFV vOTU inh: CCHFV vOTU protease inhibition. actives 0.55% (n = 370,000). Pep-AMC fluorescence. inhibition, % at 11.5 µM; in the data active means inhibition above about 30%; further: 0% = vehicle wells with enzyme and 100% = no enzyme wells
RecA splice inh: blocks M. tuberculosis RecA intein splicing. P9WHJ3. cell-free RecA intein splicing, fluorescence. inhibition, % (test concentration not listed). actives 0.75% (n = 290,000). AID 2221; in the data active means inhibition above about 30%;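 further: 0% = vehicle wells and 100% = reference inhibitor control wells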
VHR inh abs: blocks human VHR1 dual specificity phosphatase; recombinant VHR phosphatase, pNPP absorbance; inhibition, % at 13.3 µM; actives 0.52% (n = 290,000); in the data active means inhibition above about 50%
Target sequence (P51452 whole entry, looked up): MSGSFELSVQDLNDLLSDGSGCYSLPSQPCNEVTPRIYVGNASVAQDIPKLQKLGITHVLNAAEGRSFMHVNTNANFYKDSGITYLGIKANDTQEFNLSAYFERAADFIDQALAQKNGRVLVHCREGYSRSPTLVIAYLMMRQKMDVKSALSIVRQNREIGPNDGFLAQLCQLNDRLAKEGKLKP
GDH-TPI counter-1: GDH-TPI coupled enzyme inhibition counter-screen; GDH-TPI coupled enzyme counterscreen, NADH absorbance; inhibition, % at 4.8 µM; actives 1.2% (n = 360,000); AID 588335; in the data active means inhibition above about 30%;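 further: 0% = DMSO wells and 100% = wells lacking the enzyme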
SARS 3CLpro inh: SARS-CoV 3CLpro protease inhibition. recombinant SARS-CoV 3CLpro, quenched FRET peptide cleavage. inhibition, % at 6 µM. actives 0.14% (n = 290,000). AID 1706; in the data active means inhibition above about 12%
FBA Mtb inh: inhibits M. tuberculosis FBA enzyme; purified M. tuberculosis FBA, fluorescence read-out; inhibition, % at 1 µM; actives 2.3% (n = 360,000);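 further: 0% = vehicle and 100% = reference inhibitor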
Target sequence (P9WQA3 whole entry, looked up): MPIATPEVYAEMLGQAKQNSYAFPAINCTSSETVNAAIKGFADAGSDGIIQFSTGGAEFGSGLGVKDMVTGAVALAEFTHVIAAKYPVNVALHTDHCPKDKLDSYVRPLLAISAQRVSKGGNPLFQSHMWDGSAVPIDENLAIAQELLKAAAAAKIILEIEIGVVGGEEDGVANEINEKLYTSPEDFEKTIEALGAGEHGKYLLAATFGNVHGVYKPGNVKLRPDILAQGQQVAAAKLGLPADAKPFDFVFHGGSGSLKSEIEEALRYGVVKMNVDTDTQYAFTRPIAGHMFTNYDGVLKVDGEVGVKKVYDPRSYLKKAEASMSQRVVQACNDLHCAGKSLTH
Mtb FBA inh conf: confirmation of M. tuberculosis fructose-bisphosphate aldolase inhibitors | shares compounds with FBA Mtb inh | purified M. tuberculosis FBA, fluorescence read-out | inhibition, % at 1 µM | actives 78% (n = 5,600);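 further: 0% = vehicle wells and 100% = reference inhibitor wells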
GDH-TPI counter-2: inhibits GDH-TPI coupling enzymes, flagging Mtb FBA hits; shares compounds with FBA Mtb inh; AID 652141; inhibition, % at 1 µM; actives 81% (n = 5,600); GDH-TPI coupled enzyme counterscreen, fluorescence; in the data active means inhibition above about 10%
GDH-TPI DR: inhibits GDH-TPI coupling enzymes in dose response; IC50, µM; GDH-TPI coupled enzyme assay, fluorescence, artifact counterscreen; actives 79% (n = 170); shares compounds with FBA Mtb inh; call rule not given here
* marks the source's active call; other numbers are inactive results; . = no result shown; + = active, no number. Rows were chosen to be rich in hits. Some 4.7% of all compounds tested hit in one or more screens of this group. Unless noted, no stated cut-off is given here; in the data, active means inhibition above about 27%; inactive means the rest.

SMILES | CCHFV vOTU inh | RecA splice inh | VHR inh abs | GDH-TPI counter-1 | SARS 3CLpro inh | FBA Mtb inh | Mtb FBA inh conf | GDH-TPI counter-2 | others
CCOC(=O)c1oc2nc(C)c3c(c2c1N)CC(C)(C)OC3 | -14 | 1 | 0 | 1 | 3 | 34* | 100* | 75*
O=C(CCCN1C(=O)c2cccc3cccc(c23)C1=O)NCc1cccnc1 | -11 | 1 | 8 | 2 | 1 | 35* | + | +
O=C(O)C(Oc1ccc2c(c1)oc(=O)c1ccccc12)c1ccccc1 (configuration not stated) | -80 | 1 | 9 | 9 | 6 | 92* | 37* | 30*
Cc1c2n(c3ccccc13)CCC2=O | -46 | -1 | 10 | 6 | 2 | 28* | 77* | 68*
Cn1c2ccccc2c(=O)c2ccc(NCCc3cccs3)cc21 | -73 | . | . | 30 | . | 109* | 5 | -1
CN1C(=O)c2ccccc2N(C)C1c1cccs1 (configuration not stated) | -55 | -2 | 28 | 15 | 2 | 36* | 200* | 136*
Cc1coc2c1c(C)cc1oc(=O)c(CC(=O)NCC(=O)O)c(C)c12 | -82 | -3 | 10 | 19 | -1 | 101* | 141* | 94*
Cc1nc2scc(C)n2c(=O)c1S(=O)(=O)NCc1ccccc1Cl | -11 | -1 | -3 | 11 | 0 | 34* | 180* | 132*
Cc1ccn2cc(-c3cnoc3C)nc2c1 | 5 | 0 | 24 | -8 | 2 | 31* | 15 | 0
CCN(C(=O)c1cc2c(=O)n3cccc(C)c3nc2n1CCCOC)C1CCCCC1 | -29 | -30 | 12 | 13 | 2 | 38* | 103* | 85*
COc1ccc(C(=O)N2CCN(c3nc4cc(C)cc(C)c4cc3C#N)CC2)cc1 | -8 | . | . | -1 | . | 11 | . | .
N#Cc1nc(-c2ccco2)oc1NCCCn1ccnc1 | -18 | 1 | 4 | 2 | 2 | 60* | 121* | 93*
Nc1nc2nc(-c3ccc(OCc4ccccc4)cc3)cc(C(F)(F)F)n2n1 | -15 | -12 | 24 | 13 | 5 | 36* | + | +
O=C(NCc1ccccc1)[C@@H]1CCCN1C(=O)[C@H]1CCCN1C(=O)c1ccc(F)cc1F | -2 | . | . | . | . | . | . | .
Nc1ncc(-c2ccc(F)cc2)nc1N1CCN(CCO)CC1 | -64 | . | . | 16 | . | 47* | 123* | 89*
O=C(O)Cn1c(-c2ccccc2)cc2ccccc21 | -16 | 2 | 35 | 7 | 4 | 47* | 104* | 95*
CC(C)N(C)c1ncnc2c1ncn2[C@H]1CN(Cc2ccc(F)cc2)C[C@@H](CO)O1 | 16 | . | . | 17 | . | 2 | . | .
COc1ccc(C/C(N)=N/OC(=O)CCc2ccccc2)cc1 | 3 | 0 | 12 | -5 | 8 | -2 | . | .
COc1ccc(-c2cc(C(F)(F)F)nc(SCC(=O)NCCCN3CCOCC3)n2)cc1 | -42 | -5 | -3 | 11 | 1 | 34* | 111* | 84*
CCCCc1c(-c2ccccc2OC)ncn1C1CCCCC1 | 11 | . | . | . | . | . | . | .
O=C(CNc1ccc(C(F)(F)F)cc1)Nc1cccc(S(=O)(=O)N2CCCCC2)c1 | 16 | . | . | 8 | . | -2 | . | .
COC(=O)c1cccc(NC(=O)C(C)(C)C)c1 | -16 | -1 | 32 | 8 | 5 | 36* | + | +
CCOc1ccc(-n2c(SCC(=O)c3ccc4ccccc4c3)nnc2-c2cccc(Cl)c2)cc1 | 27 | . | . | . | . | . | . | .
CC(Oc1cc2oc(=O)c3c(c2cc1Cl)CCC3)C(=O)N1C[C@H]2C[C@@H](C1)c1cccc(=O)n1C2 (some centres not stated) | -32 | -3 | 41 | 19 | 0 | 37* | 124* | 111*
CC(=O)Nc1ccc(S(=O)(=O)C(C#N)c2nc3ccccc3nc2NCCN2CCOCC2)cc1 (configuration not stated) | -10 | -8 | 24 | 13 | 0 | 56* | 73* | 62*
SMILES | CCHFV vOTU inh | RecA splice inh | VHR inh abs | GDH-TPI counter-1 | SARS 3CLpro inh | FBA Mtb inh | Mtb FBA inh conf | GDH-TPI counter-2 | others
C=CCNc1cnn(-c2ccc(C)cc2)c(=O)c1Sc1ccc(C)cc1 | 3 | 3 | 36 | 3 | 7 | 41* | 56* | 47*
O=C(OCC(=O)N1CCCc2ccccc21)c1ccccc1NCCO | -98 | -6 | . | -9 | . | 99* | 148* | 140*
COc1ccc([N+](=O)[O-])cc1NS(=O)(=O)c1ccc(C)cc1 | -1 | 0 | 11 | 5 | -2 | 0 | . | .
COc1ccc(-c2cc(=O)oc3cc(OCC(=O)NCc4ccccn4)ccc23)cc1 | -9 | -3 | 17 | 19 | -2 | 2 | . | .
O=C(Nc1ccc(Cl)cn1)c1cc(S(=O)(=O)N2CCCCC2)ccc1Cl | 11 | -2 | 32 | -3 | -3 | 77* | -6 | -6
O=C(Nc1ccccc1)Nc1cccc2ccccc12 | -7 | . | -1 | 13 | 1 | 7 | . | .
COC(=O)c1cc(C)nc2c1c(C)nn2-c1ccccc1 | -4 | . | . | 15 | . | 2 | . | .
Cc1ccc(S(=O)(=O)N2CCN(Cc3ccco3)CC2)c(C)c1 | -6 | -6 | 12 | 7 | 3 | 0 | . | .
COc1ccc(NCc2cc(=O)oc3cc(NC(C)=O)ccc23)cc1 | -17 | 2 | . | 16 | -2 | 73* | 121* | 88*
O=C(Cc1cccc(NC(=O)C2CCCN(C(=O)C3CCCC3)C2)c1)Nc1ccc(C(=O)N2CCCCC2)cc1 (configuration not stated) | -4 | . | . | -16 | . | 5 | . | .
COc1ccc(C(=O)N2CCC[C@@H]2C(=O)N2CCC[C@@H]2C(=O)NCc2ccccc2)cc1F | 2 | . | . | . | . | . | . | .
O=[N+]([O-])c1cc([N+](=O)[O-])c2nonc2c1Nc1ccccc1O | -1 | 16 | 10 | -1 | 0 | -23 | . | .
CCOc1cc(NC(=O)c2ccccn2)c(OCC)cc1NC(=O)c1ccccc1 | 13 | -4 | -14 | 5 | -1 | 1 | . | .
O=C1N=C(c2ccccc2)C(c2ccccc2)N1 (configuration not stated) | -52 | 0 | 8 | 0 | -1 | 91* | 1 | 4
O=C(COc1ccc2c3c(c(=O)oc2c1)CCC3)Nc1ccc(CN2CCOCC2)cc1 | 14 | 2 | -13 | 19 | -2 | 7 | . | .
